# Measured values as given in the supplement of paper PMC4466140.
# Columns and labels:
# Test in all cases: SPOT peptide array binding signal intensity (averaged, normalized) (arbitrary units (background-subtracted, floor 0; scale differs between SH3 domains)); higher = stronger binding of the SH3 domain to the peptide
# AgAbp1 = target: AgAbp1
# Outline: (§1)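 SH3 domains from four yeast species were expressed as GST fusions in E. coli BL21(DE3) and purified on glutathione Sepharose. Each was incubated at 10 μg/ml overnight at 4°C in TBS-based blocking buffer on cellulose membranes bearing synthetic 15-mer peptides, in which serines replaced cysteines. Bound protein was detected with anti-GST antibody, an HRP anti-mouse secondary and luminol, then imaged and quantified with Genespotter. The binding signal is the normalized, background-subtracted spot intensity averaged over replicates, in arbitrary units that are not the same from one domain to another.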
# AgBbc1 = target: AgBbc1
# Outline: as §1
# AgBem1-D1 = target: AgBem1-D1
# Outline: as §1
# AgBzz1-D1 = target: AgBzz1-D1
# Outline: as §1
# AgBzz1-D2 = target: AgBzz1-D2
# Outline: as §1
# AgCyk3 = target: AgCyk3
# Outline: as §1
# AgFus1 = target: AgFus1
# Outline: as §1
# AgHof1 = target: AgHof1
# Outline: as §1
# AgHse1 = target: AgHse1
# Outline: as §1
# AgLsb1 = target: AgLsb1
# Outline: as §1
# AgLsb4 = target: AgLsb4
# Outline: as §1
# AgMyo5 = target: AgMyo5
# Outline: as §1
# AgNbp2 = target: AgNbp2
# Outline: as §1
# AgRvs167 = target: AgRvs167
# Outline: as §1
# AgSho1 = target: AgSho1
# Outline: as §1
# AgSla1-D1-D2 = target: AgSla1-D1-D2
# Outline: as §1
# AgSla1-D3 = target: AgSla1-D3
# Outline: as §1
# CaAbp1-D1 = target: CaAbp1-D1
# Outline: as §1
# CaAbp1-D2 = target: CaAbp1-D2
# Outline: as §1
# CaBbc1 = target: CaBbc1
# Outline: as §1
# CaBem1-D1 = target: CaBem1-D1
# Outline: as §1
# CaBzz1-D1 = target: CaBzz1-D1
# Outline: as §1
# CaBzz1-D2 = target: CaBzz1-D2
# Outline: as §1
# CaCyk3 = target: CaCyk3
# Outline: as §1
# CaFus1 = target: CaFus1
# Outline: as §1
# CaHof1 = target: CaHof1
# Outline: as §1
# CaHse1 = target: CaHse1
# Outline: as §1
# CaLsb1 = target: CaLsb1
# Outline: as §1
# CaLsb4 = target: CaLsb4
# Outline: as §1
# CaMyo5 = target: CaMyo5
# Outline: as §1
# CaNbp2 = target: CaNbp2
# Outline: as §1
# CaRvs167 = target: CaRvs167
# Outline: as §1
# CaRvs167-3 = target: CaRvs167-3
# Outline: as §1
# CaSho1 = target: CaSho1
# Outline: as §1
# CaSla1-D1-D2 = target: CaSla1-D1-D2
# Outline: as §1
# CaSla1-D3 = target: CaSla1-D3
# Outline: as §1
# ScAbp1 = target: ScAbp1
# Outline: as §1
# ScBbc1 = target: ScBbc1
# Outline: as §1
# ScBem1-D1 = target: ScBem1-D1
# Outline: as §1
# ScBzz1-D1 = target: ScBzz1-D1
# Outline: as §1
# ScBzz1-D2 = target: ScBzz1-D2
# Outline: as §1
# ScCyk3 = target: ScCyk3
# Outline: as §1
# ScFus1 = target: ScFus1
# Outline: as §1
# ScHof1 = target: ScHof1
# Outline: as §1
# ScHse1 = target: ScHse1
# Outline: as §1
# ScLsb1 = target: ScLsb1
# Outline: as §1
# ScLsb2 = target: ScLsb2
# Outline: as §1
# ScLsb3 = target: ScLsb3
# Outline: as §1
# ScLsb4 = target: ScLsb4
# Outline: as §1
# ScMyo3 = target: ScMyo3
# Outline: as §1
# ScMyo5 = target: ScMyo5
# Outline: as §1
# ScNbp2 = target: ScNbp2
# Outline: as §1
# ScPex13 = target: ScPex13
# Outline: as §1
# ScRvs167 = target: ScRvs167
# Outline: as §1
# ScSho1 = target: ScSho1
# Outline: as §1
# ScSla1-D1-D2 = target: ScSla1-D1-D2
# Outline: as §1
# ScSla1-D3 = target: ScSla1-D3
# Outline: as §1
# SpAbp1-D1 = target: SpAbp1-D1
# Outline: as §1
# SpBbc1 = target: SpBbc1
# Outline: as §1
# SpBzz1-D1 = target: SpBzz1-D1
# Outline: as §1
# SpBzz1-D2 = target: SpBzz1-D2
# Outline: as §1
# SpCyk3 = target: SpCyk3
# Outline: as §1
# SpHof1 = target: SpHof1
# Outline: as §1
# SpHof1-2 = target: SpHof1-2
# Outline: as §1
# SpHof1-3 = target: SpHof1-3
# Outline: as §1
# SpHse1 = target: SpHse1
# Outline: as §1
# SpLsb1 = target: SpLsb1
# Outline: as §1
# SpLsb4 = target: SpLsb4
# Outline: as §1
# SpMyo1 = target: SpMyo1
# Outline: as §1
# SpNbp2 = target: SpNbp2
# Outline: as §1
# SpPex13 = target: SpPex13
# Outline: as §1
# SpRvs167 = target: SpRvs167
# Outline: as §1
# SpSla1-D1-D2 = target: SpSla1-D1-D2
# Outline: as §1
# SpSla1-D3 = target: SpSla1-D3
# Outline: as §1
binder,measurement,setting,value
AAHKTKPSIPPKKVE,SPOT peptide array binding signal intensity,AgAbp1,1520
same,SPOT peptide array binding signal intensity,AgBbc1,≤ 0
same,SPOT peptide array binding signal intensity,AgBem1-D1,≤ 0
same,SPOT peptide array binding signal intensity,AgBzz1-D1,57.5
same,SPOT peptide array binding signal intensity,AgBzz1-D2,5.5
same,SPOT peptide array binding signal intensity,AgCyk3,≤ 0
same,SPOT peptide array binding signal intensity,AgFus1,≤ 0
same,SPOT peptide array binding signal intensity,AgHof1,20
same,SPOT peptide array binding signal intensity,AgHse1,≤ 0
same,SPOT peptide array binding signal intensity,AgLsb1,≤ 0
same,SPOT peptide array binding signal intensity,AgLsb4,≤ 0
same,SPOT peptide array binding signal intensity,AgMyo5,3.75
same,SPOT peptide array binding signal intensity,AgNbp2,≤ 0
same,SPOT peptide array binding signal intensity,AgRvs167,1
same,SPOT peptide array binding signal intensity,AgSho1,8
same,SPOT peptide array binding signal intensity,AgSla1-D1-D2,≤ 0
same,SPOT peptide array binding signal intensity,AgSla1-D3,3.25
same,SPOT peptide array binding signal intensity,CaAbp1-D1,2440
same,SPOT peptide array binding signal intensity,CaAbp1-D2,6290
same,SPOT peptide array binding signal intensity,CaBbc1,42
same,SPOT peptide array binding signal intensity,CaBem1-D1,≤ 0
same,SPOT peptide array binding signal intensity,CaBzz1-D1,257
same,SPOT peptide array binding signal intensity,CaBzz1-D2,243
same,SPOT peptide array binding signal intensity,CaCyk3,≤ 0
same,SPOT peptide array binding signal intensity,CaFus1,≤ 0
same,SPOT peptide array binding signal intensity,CaHof1,1.5
same,SPOT peptide array binding signal intensity,CaHse1,13.2
same,SPOT peptide array binding signal intensity,CaLsb1,≤ 0
same,SPOT peptide array binding signal intensity,CaLsb4,≤ 0
same,SPOT peptide array binding signal intensity,CaMyo5,1
same,SPOT peptide array binding signal intensity,CaNbp2,≤ 0
same,SPOT peptide array binding signal intensity,CaRvs167,1.67
same,SPOT peptide array binding signal intensity,CaRvs167-3,≤ 0
same,SPOT peptide array binding signal intensity,CaSho1,≤ 0
same,SPOT peptide array binding signal intensity,CaSla1-D1-D2,282
same,SPOT peptide array binding signal intensity,CaSla1-D3,3.25
same,SPOT peptide array binding signal intensity,ScAbp1,907
same,SPOT peptide array binding signal intensity,ScBbc1,≤ 0
same,SPOT peptide array binding signal intensity,ScBem1-D1,≤ 0
same,SPOT peptide array binding signal intensity,ScBzz1-D1,3.5
same,SPOT peptide array binding signal intensity,ScBzz1-D2,1.5
same,SPOT peptide array binding signal intensity,ScCyk3,≤ 0
same,SPOT peptide array binding signal intensity,ScFus1,≤ 0
same,SPOT peptide array binding signal intensity,ScHof1,0.5
same,SPOT peptide array binding signal intensity,ScHse1,≤ 0
same,SPOT peptide array binding signal intensity,ScLsb1,0.25
same,SPOT peptide array binding signal intensity,ScLsb2,0.5
same,SPOT peptide array binding signal intensity,ScLsb3,144
same,SPOT peptide array binding signal intensity,ScLsb4,13.5
same,SPOT peptide array binding signal intensity,ScMyo3,8.5
same,SPOT peptide array binding signal intensity,ScMyo5,2
same,SPOT peptide array binding signal intensity,ScNbp2,≤ 0
same,SPOT peptide array binding signal intensity,ScPex13,7
same,SPOT peptide array binding signal intensity,ScRvs167,3.17
same,SPOT peptide array binding signal intensity,ScSho1,6
same,SPOT peptide array binding signal intensity,ScSla1-D1-D2,≤ 0
same,SPOT peptide array binding signal intensity,ScSla1-D3,2.5
same,SPOT peptide array binding signal intensity,SpAbp1-D1,282
same,SPOT peptide array binding signal intensity,SpBbc1,≤ 0
same,SPOT peptide array binding signal intensity,SpBzz1-D1,311
same,SPOT peptide array binding signal intensity,SpBzz1-D2,≤ 0
same,SPOT peptide array binding signal intensity,SpCyk3,≤ 0
same,SPOT peptide array binding signal intensity,SpHof1,0.25
same,SPOT peptide array binding signal intensity,SpHof1-2,6
same,SPOT peptide array binding signal intensity,SpHof1-3,3
same,SPOT peptide array binding signal intensity,SpHse1,32.8
same,SPOT peptide array binding signal intensity,SpLsb1,11.5
same,SPOT peptide array binding signal intensity,SpLsb4,4
same,SPOT peptide array binding signal intensity,SpMyo1,≤ 0
same,SPOT peptide array binding signal intensity,SpNbp2,12.5
same,SPOT peptide array binding signal intensity,SpPex13,1
same,SPOT peptide array binding signal intensity,SpRvs167,9.5
same,SPOT peptide array binding signal intensity,SpSla1-D1-D2,4
same,SPOT peptide array binding signal intensity,SpSla1-D3,2.5
